# Screens as filed in PubChem BioAssay.
# Shown are actives, neighbours in structure and some others; about 3.5% of the full set was active somewhere.
# ANO1 block – inhibitors of mouse TMEM16A calcium-activated chloride channel; HEK293 TMEM16A/YFP iodide influx fluorescence, ionomycin; Q8BHY3; normalized B-score (activity score, 25-100; higher = stronger inhibition) at 10 µM; hit rate 1.2% among 310,000;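 active = ratio plate-corrected score three or more library SD toward inhibition, starting fluorescence score within five deviations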;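 note: score derived from kinetic fluorescence span divided by baseline fluorescence per well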
# Kir21 block – Kir2.1 (mouse) channel inhibition; P35561; HEK293-Kir2.1, FluxOR thallium flux fluorescence; active compounds read low; B-score at 10 µM; hit rate 0.85% among 310,000; AID 1672;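 active = fluorescence ratio B-score at or below minus 3 SD of library scores, with starting-brightness B-score within 2 SD, cut at about -4.2 in these data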;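 note: channel flux triggered by added potassium and thallium sulfate stimulus; B-score of peak minus minimum fluorescence over baseline after thallium stimulus; more negative B-score means stronger Kir2.1 block with less thallium influx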
# KCNK9 block – blocks the human KCNK9 two-pore domain potassium channel; Q9NPC2; HEK293 KCNK9, FluxOR thallium flux fluorescence; active compounds read low; B-score at 10 µM; hit rate 1.2% among 310,000; AID 488922;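 active = ratio B-score over 3 SD below the library mean, with starting fluorescence within 5 SD of its mean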;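 note: negative B-score means less thallium flux so channel inhibition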
# KCNK3 inh – human KCNK3 channel inhibition, primary screen. hit rate 0.84% among 340,000. CHO-KCNK3 thallium flux, FluxOR fluorescence; active compounds read low. B-score at 10 µM;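 active = B-score under library mean minus 4 SD, starting fluorescence ratio at most library mean plus 5 SD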;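 note: more negative B-score means stronger inhibition of thallium flux through KCNK3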
# Target sequence (O14649 whole entry, looked up): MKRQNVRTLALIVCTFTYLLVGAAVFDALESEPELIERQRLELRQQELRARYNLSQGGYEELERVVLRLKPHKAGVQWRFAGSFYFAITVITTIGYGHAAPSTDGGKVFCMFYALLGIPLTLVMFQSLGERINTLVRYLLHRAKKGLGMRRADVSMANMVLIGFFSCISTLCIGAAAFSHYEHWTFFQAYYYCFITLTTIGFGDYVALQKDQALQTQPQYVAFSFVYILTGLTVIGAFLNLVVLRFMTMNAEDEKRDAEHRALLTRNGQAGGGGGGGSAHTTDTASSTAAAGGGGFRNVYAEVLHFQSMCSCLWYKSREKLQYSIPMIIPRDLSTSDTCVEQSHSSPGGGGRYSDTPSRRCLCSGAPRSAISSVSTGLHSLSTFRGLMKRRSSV
# ANO1 activ – mouse TMEM16A channel activation, primary screen | Q8BHY3 | HEK293 TMEM16A/YFP-H148Q/I152L, iodide quench fluorescence; active compounds read low | B-score at 10 µM | hit rate 0.3% among 340,000 | AID 623877;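 active = fluorescence-ratio B-score plate-corrected deviation score at least 3 library SD below zero, with starting fluorescence score within 5 deviations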;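 note: channel opened by trigger with iodide after compound preincubation; score built on the fluorescence ratio of max minus min over baseline; more negative score means more quench and so TMEM16A activation or potentiation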
# KCNK9 block conf – human KCNK9 inhibitor confirmation; shares compounds with KCNK9 block; HEK293 KCNK9 cells, FluxOR thallium flux fluorescence; inhibition, % at 10 µM; hit rate 43% among 4,900; AID 492992;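 active = thallium signal inhibited by more than 5 SD of the compound-free buffer control wells, on both duplicate plates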;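 note: 0% = assay buffer control wells without compound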
# Kir2-1 spec – selectivity of KCNK9 modulators against mouse Kir2.1; shares compounds with KCNK9 block; Kir2.1 cells, FluxOR thallium flux fluorescence; inhibition, % at 10 µM; hit rate 4% among 4,900;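 active = thallium signal drop more than 5 SD beyond the mean of the no-compound control wells, seen in both duplicate plates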;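 note: signal is fluorescence rise after thallium addition divided by baseline fluorescence; plate controls were assay buffer only for no effect and full block by chlorpromazine control for full effect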
# HEK293 Tl ctr – second check of KCNK9 modulator effects in non-induced HEK293 cells. shares compounds with KCNK9 block. FluxOR thallium flux. inhibition, % at 10 µM. hit rate 40% among 4,900. AID 492997;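 active = thallium signal drop beyond 5 SD of the untreated control mean, on both duplicate plates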;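 note: plate controls were buffer only IC0 wells for no effect and SID17386958 at its maximal inhibitory level for full effect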
# An asterisk follows results filed as active; i = inactive; / = no result given.
SMILES,ANO1 block,Kir21 block,KCNK9 block,KCNK3 inh,ANO1 activ,KCNK9 block conf,Kir2-1 spec,HEK293 Tl ctr
CC(=O)N1CCCC(C(=O)c2ccc3c4c(cccc24)CC3)C1 (configuration not stated),i,0.98,i,i,i,i,i,i
N#CC1=C(S)N(c2ccccc2)C(c2ccc(-c3ccc(Cl)c(Cl)c3)o2)NC1=O (configuration not stated),i,-6.2*,i,i,i,i,i,i
CC1CCCN(C(=O)N2c3ccccc3Sc3ccccc32)C1 (configuration not stated),i,0.63,-11*,i,i,52%*,i,44%*
CCN(CC)CCCn1c2c(c(SCC(=O)Nc3nc4ccccc4s3)nc1=O)CCC2,i,1.2,i,i,i,/,/,/
CCC(=O)Nc1ccc(/C(C)=N/NC(=O)c2c(-c3ccccc3Cl)noc2C)cc1,i,0.5,i,i,i,/,/,/
CC1=NN(c2ccccc2)C(=O)/C1=C/c1ccc(-c2ccc(C)c(C(=O)O)c2)o1,i,-0.1,i,i,i,i,i,i
Cc1ccc(NC(=O)c2cccc(OCc3c(C)noc3C)c2)c(C)c1,i,0.03,i,i,i,/,/,/
O=c1[nH]c(CSc2ncccn2)nc2c1cnn2-c1ccccc1,i,0.07,i,i,i,/,/,/
C(=N\N1CCN(Cc2cccc3ccccc23)CC1)/c1cccs1,i,0.69,i,i,i,i,i,i
CCc1nc(C)cn1S(=O)(=O)c1ccc(Cl)c(Cl)c1Cl,i,-2.5,i,i,i,/,/,/
OC(COCc1ccccc1)CN1CCN(Cc2ccc3c(c2)OCO3)CC1 (configuration not stated),i,-0.12,i,i,i,/,/,/
COc1ccc(C2CC(=O)N3CN(c4ccc(C)c(Cl)c4)CSC3=C2C#N)cc1 (configuration not stated),i,0.13,i,i,i,i,i,i
CC(=O)Nc1ccc(/C=C2\Sc3ccccc3C2=O)cc1,i,0.31,i,i,i,/,/,/
CC(c1cccs1)N(C(=O)Nc1ccccc1)C1CCCCC1 (configuration not stated),i,-0.33,i,i,i,i,i,i
CCCCOC1CC(c2ccc(OCc3ccc(OC)cc3)c(OC)c2)N(C)O1 (configuration not stated),i,1.7,i,i,i,i,i,i
O=C(CSc1nnc(Cc2ccccc2)o1)Nc1ccc(N2CCOCC2)cc1,/,/,/,i,i,/,/,/
O=C(C/C=N/OCc1ccc(F)cc1Cl)c1cnc(-c2ccccc2)s1,i,-0.43,i,i,i,i,i,i
CC(C)(C)c1ccc(OCCC(=O)OCC(=O)NC(=O)NC2CCCC2)cc1,i,0.53,-9.8*,i,i,i,i,i
CC(=O)n1cc([C@H]2C=C(C(=O)NCc3ccccc3)O[C@@H](OCCCCO)C2)c2ccccc21,i,-0.36,i,i,i,i,i,i
Cc1ccnc(Nc2nc(-c3c(C)nc4sccn34)cs2)c1,i,4,-17*,i,/,40%*,i,28%*
COc1ccc(C2CC(c3cccs3)=Nc3ccccc3S2)cc1 (configuration not stated),i,0.17,-12*,i,i,52%*,i,36%*
Cc1nc(C(=O)NC2CCCCC2)sc1C1(C)CC(c2cccnc2)=NO1 (configuration not stated),i,1.2,i,/,/,/,/,/
O=C(NCC(=O)N1CCN(S(=O)(=O)c2ccccc2)CC1)c1ccc(Br)o1,i,0.53,i,i,i,/,/,/
CC1CCN(CC(=O)n2c3c(c4ccccc42)CCCC3)CC1,i,0.23,i,i,i,i,i,i
